Among the data in PubChem BioAssay (NCI) are growth values, retold here.

The panel holds about 83,000 compounds, 20% with a hit somewhere; the sample as a whole holds those more often.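 Interpretation: 100, growth as untreated; towards 0, rising growth inhibition; 0, no net growth; 0 to -100, cell death. Compounds scoring below 10 were considered active.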 Unmarked numbers belong to inactive results. Activity calls are given as the source filed them.

Holding throughout (test): NCI-60 one-dose screen, 48 h (100 = growth as untreated, 0 = no growth, -100 = all killed)
Experiment [1] concerns SK-MEL-2 melanoma. Conditions: 10 µM.
The test system of experiment [2] is EKVX NSCLC. Conditions: 10 µM unless noted.
Experiment [3] deals with SN12C renal. The note with it: 10 µM unless noted.
The subject of experiment [4] is UO-31 renal. Conditions: 10 µM unless noted.
Experiment [5] deals with TK-10 renal. The note with it: 10 µM unless noted.
Experiment [6] concerns ACHN renal. The note with it: 10 µM unless noted.
For experiment [7], the system named is A498 renal. The note with it: 10 µM unless noted.
Experiment [8] has as its system CCRF-CEM leukemia. Conditions: 10 µM unless noted.
The subject of experiment [9] is MOLT-4 leukemia. The note with it: 10 µM unless noted.
Experiment [10] relates to SR leukemia. The note with it: 10 µM unless noted.
For experiment [11], the system named is RPMI-8226 leukemia. Conditions: 10 µM unless noted.
Experiment [12] relates to OVCAR-8 ovarian. Conditions: 10 µM unless noted.
In experiment [13] the test system is OVCAR-5 ovarian. The note with it: 10 µM unless noted.
For experiment [14], the system named is OVCAR-4 ovarian. The note with it: 10 µM unless noted.
Experiment [15] concerns SK-OV-3 ovarian. The note with it: 10 µM unless noted.
In experiment [16] the test system is IGROV1 ovarian. The note with it: 10 µM unless noted.
The test system of experiment [17] is OVCAR-3 ovarian. The note with it: 10 µM unless noted.
Experiment [18] deals with HS 578T breast. Conditions: 10 µM.
Experiment [19] concerns NCI/ADR-RES ovarian. The note with it: 10 µM unless noted.

Turning to `O=c1nc2c(-c3nc4ccccc4s3)n[nH]n2c2sc3c(c12)CCCC3`, the growth in experiment [1] was 112%; in [2] it was 92%; in [3], 97.1%; in experiment [4], 75.4%; in [5], 147%; in experiment [6], 105%. Besides, the growth in experiment [7] is 103%; in experiment [8], 79.8%; in experiment [9], 98.6%; in experiment [10], 90.6%; in experiment [11], 94.3%; in experiment [12], 94%. The growth in experiment [13] was 120%; in experiment [14], 115%; in experiment [15] it was 92.3%; in experiment [16], 101%; in experiment [17], 95%; in experiment [18], 94.3%. For the same molecule, the growth in [19] is 96.9%.
In the case of `CC(=O)C(C(C)=O)C(c1ccccc1)C(C(C)=O)C(C)=O`, the growth in experiment [1] is 100%; in [2] it was 96.9%; in experiment [3] it was 98.9%; in experiment [4] it was 90.9%; in [5], 98.1%; in experiment [6] it was 106%. For the same molecule, the growth is 105% in experiment [7]; 93.5% in experiment [8]; 104% in [9]; 105% in [10]; 98.7% in [11]; 96.5% in experiment [12]. The growth in [13] is 102%; in experiment [14], 87.1%; in [15] it was 95.4%; in experiment [16], 104%; in experiment [17], 116%; in experiment [18], 99.8%. In addition, the growth in [19] was 94.5%.
`COc1ccc(-c2nc(N)ncc2Oc2ccccc2OC)c(O)c1`: the growth in [1] was 17.4%; in experiment [2], 40.1%; in experiment [3], 48.7%; in experiment [4], 46%; in [5], 55.9%; in experiment [6] it was 43.5%. For the same molecule, the growth in [7] was 34.3%; in [8], 19.7%; in experiment [9], 26.9%; in experiment [10], 27.9%; in experiment [11], 25.7%; in [12], 35.6%. In addition, the growth was 60.2% in experiment [13]; 75.7% in experiment [14]; 24.8% in experiment [15]; 48.7% in [16]; -4.77% (active) in experiment [17]; 36.2% in [18]. Moreover, in experiment [19], the growth is 17.9%.
With `COc1cc2c3c(c1)nc(C)n3CCC2`, the growth is 100% in [1]; 95.5% in experiment [2]; 99.6% in experiment [3]; 91.1% in experiment [4]; 99% in experiment [5]; 108% in [6]. Also, the growth in experiment [7] is 100%; in [8], 93.2%; in [9] it was 98.4%; in experiment [10], 101%; in [11], 105%; in experiment [12], 96.4%. Further, the growth is 102% in experiment [13]; 96% in experiment [14]; 90.8% in experiment [15]; 109% in experiment [16]; 109% in [17]; 105% in experiment [18]. The growth in experiment [19] is 103%.
On to `Cc1cc(N2CCCC2)nc(N(CCCNc2ccnc3cc(Cl)ccc23)Cc2ccc3c(c2)OCO3)n1`, for which the growth in experiment [1] was -50.7% (active); in experiment [2] it was 35.9%; in experiment [3], 29.3%; in [4] it was -24.5% (active); in [5], -12.6% (active); in experiment [6], -10.7% (active). The growth in experiment [7] was 13.6%; in [8], 1% (active); in experiment [9], -15.4% (active); in [10], -36% (active); in experiment [11] it was -31.2% (active); in [12] it was -2.12% (active). Moreover, the growth in experiment [13] was -3.2% (active); in experiment [14], 13.5%; in experiment [15], 53.5%; in experiment [16], -7.14% (active); in experiment [17] it was -32.8% (active); in experiment [18], -32.2% (active). Besides, the growth in experiment [19] was 1.74% (active).
For `CCCc1cc2cc(-n3nc(C)c4c3CC(C)(C)CC4=O)cc(NC3CCC(O)CC3)c2c(=O)[nH]1` (centres undefined), the growth in experiment [1] was 41.6%; in experiment [2] it was 47.7%; in experiment [3], 41.4%; in experiment [4], 29.7%; in [5], 40.8%; in [6], 28.8%. Further, the growth in experiment [7] was 64%; in experiment [8], 20.3%; in experiment [9], 14.7%; in [10], 23.8%; in experiment [11] it was 15.2%; in [12], 33%. The growth in experiment [13] is 50.5%; in [14] it was 64.7%; in experiment [15] it was 6.8% (active); in [16], 36.9%; in experiment [17], 23.2%; in experiment [18], 47.4%. Further, the growth in experiment [19] is 45.5%.
